# Experimental data: PubChem BioAssay
# Values joined by “and” are separate entries in the source; they are usually repeats but may differ in a detail not shown here. Equal entries are not always repeated. More than one record can exist for a structure, and the calls need not agree. Active and inactive are the calls of the source. Unless noted, the rule behind the calls is not given here.
# What was measured:
# [1] = HepG2 liver cancer cell viability effects, profiling panel, resazurin fluorescence, 24 h, PK04 Diversity Set (AID 1172); details: higher = more signal; note: test concentration not given here
# [2] = basal S. cerevisiae growth modulation, no modifier, primary screen, OD600, strain BY4716, 24 h, basal condition (AID 1173); details: OD600, 24 h, higher = more signal, called active from +8 up or from −8 down
# [3] = MM1S myeloma cell viability, profiling panel, resazurin fluorescence, basal, 24 h, PK04 Diversity Set (AID 1174); details: higher = more signal, called active from +8 up or from −8 down;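 note: MM1S multiple myeloma cell line; test concentration not given here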
# [4] = molecular target: Dihydroorotate dehydrogenase (quinone), mitochondrial (Plasmodium falciparum (isolate 3D7)) (UniProt Q08210); assay: PfDHODH enzyme inhibitors, primary screen, biochemical, C-terminal His tag, absorbance 600 nm (AID 1175); details: DCIP absorbance 600 nm, higher = more signal, called active from +8 up or from −8 down;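 note: recombinant parasite enzyme with a five histidine tag at its C terminus; test concentration not given here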
# [5] = P. aeruginosa biofilm formation inhibitors, primary screen, strain PAO1, LB-PBS medium, absorbance 600 nm (AID 1176); note: test concentration not given here; details: P. aeruginosa PAO1 growth/biofilm, A600, 12 h; higher = more signal
# [6] = S. cerevisiae RM11-1a growth modifiers, primary screen, strain RM11-1a, OD600, basal, 24 h (AID 1177); details: OD600, 24 h, higher = more signal, called active from +8 up or from −8 down;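 note: cultures grown under basal conditions with no added stressor; test concentration not given here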
# [7] = E. coli acrAB mutant growth effects, primary screen, E. coli filamentation inducers, strain DRC39, OD650, 24 h (AID 1178); details: higher = more signal, called active from +8 up or from −8 down;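 note: growth measured as culture turbidity by optical density at 650 nm; test concentration not given here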
# [8] = E. coli acrAB mutant growth effects, primary screen, E. coli filamentation inducers, strain DRC39, OD650, 48 h (AID 1179);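 note: screen aims at cell division blockers that make cells filament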; details: E. coli DRC39 delta-acrAB growth, higher = more signal, called active from +8 up or from −8 down
# [9] = RPMI8226 myeloma cell viability, profiling panel, resazurin fluorescence, basal, 24 h, PK04 Diversity Set (AID 1180); details: higher = more signal;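 note: RPMI8826 multiple myeloma cell line at 5000 cells per well; test concentration not given here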
# [10] = molecular target: E3 ubiquitin-protein ligase XIAP (Homo sapiens) (UniProt P98170); assay: XIAP binders, primary screen, biophysical, small-molecule microarray, fluorescence 635 nm (AID 1181); details: small-molecule microarray binding, higher = more signal;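 note: score merges 667 nm emission and signal to noise over triplicate slides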
# E3 ubiquitin-protein ligase XIAP (Homo sapiens), sequence (P98170 whole entry, looked up): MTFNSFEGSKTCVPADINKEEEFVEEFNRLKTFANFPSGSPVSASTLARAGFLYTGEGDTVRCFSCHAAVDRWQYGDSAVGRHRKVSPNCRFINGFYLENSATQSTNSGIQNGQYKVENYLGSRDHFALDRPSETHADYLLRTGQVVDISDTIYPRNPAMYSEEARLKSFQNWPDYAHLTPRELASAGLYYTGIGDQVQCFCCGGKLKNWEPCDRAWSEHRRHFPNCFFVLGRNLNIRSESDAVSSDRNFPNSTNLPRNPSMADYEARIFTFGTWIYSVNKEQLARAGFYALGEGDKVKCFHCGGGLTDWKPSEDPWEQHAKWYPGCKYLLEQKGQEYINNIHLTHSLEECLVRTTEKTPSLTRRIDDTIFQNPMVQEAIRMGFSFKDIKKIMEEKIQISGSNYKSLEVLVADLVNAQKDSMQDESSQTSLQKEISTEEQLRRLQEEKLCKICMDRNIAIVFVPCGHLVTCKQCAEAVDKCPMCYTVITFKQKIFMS
# Dihydroorotate dehydrogenase (quinone), mitochondrial (Plasmodium falciparum (isolate 3D7)), sequence (Q08210 whole entry, looked up): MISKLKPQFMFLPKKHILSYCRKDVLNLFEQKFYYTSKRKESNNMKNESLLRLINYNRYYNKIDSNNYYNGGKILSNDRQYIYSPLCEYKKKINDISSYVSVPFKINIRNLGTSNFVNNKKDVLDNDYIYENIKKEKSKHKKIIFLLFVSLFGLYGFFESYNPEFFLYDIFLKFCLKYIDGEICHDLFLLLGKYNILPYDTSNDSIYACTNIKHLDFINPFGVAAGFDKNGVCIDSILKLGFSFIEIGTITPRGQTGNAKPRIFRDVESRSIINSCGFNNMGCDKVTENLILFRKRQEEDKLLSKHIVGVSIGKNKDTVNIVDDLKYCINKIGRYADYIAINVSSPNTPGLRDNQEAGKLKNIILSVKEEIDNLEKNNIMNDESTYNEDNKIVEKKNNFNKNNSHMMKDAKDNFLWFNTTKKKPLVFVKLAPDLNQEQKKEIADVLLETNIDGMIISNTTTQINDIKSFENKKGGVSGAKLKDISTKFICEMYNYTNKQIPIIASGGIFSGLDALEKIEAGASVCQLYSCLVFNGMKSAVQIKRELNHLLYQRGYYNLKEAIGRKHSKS
SMILES,z-score [1],z-score [2],z-score [3],composite z-score [4],z-score [5],z-score [6],z-score [7],z-score [8],z-score [9],composite z-score [10]
C=CCN(Cc1ccccc1)C(=O)C1N(CCCCCCO)C(=O)C2C(C(=O)O)C3C=CC21O3 (stereo not given),-0.29 and 0.875,-0.356 (inactive) and -0.726 (inactive),-0.231 (inactive) and 0.723 (inactive),-0.248 (inactive) and -1.43 (inactive),0.95 (inactive) and 0.441 (inactive),-0.325 (inactive) and -0.784 (inactive),0.0108 (inactive) and 0.14 (inactive),-0.187 (inactive) and -0.172 (inactive),-0.615 and 0.439,0.0898 and -0.395
COC(=O)[C@H](C)NC(=O)CCC1CC(OC(=O)NCCc2ccc(F)cc2)CC2(CCCC(COC(=O)NCCCN3CCCC3=O)O2)O1 (stereo not given in full),-0.704,-0.343 (inactive),0.951 (inactive),0.322 (inactive),-0.977 (inactive),0.492 (inactive),-0.441 (inactive),-0.367 (inactive),0.315,-0.283
COCn1c2ccccc2c2nnc(C(C)=O)nc21,-0.159 and -0.565,-1.93 (inactive) and -2 (inactive),-0.0104 (inactive) and 0.0255 (inactive),-2.39 (inactive) and -2.01 (inactive),-0.907 (inactive) and -0.576 (inactive),0.204 (inactive) and -0.16 (inactive),-1.12 (inactive) and -1.17 (inactive),-1.07 (inactive) and -1.34 (inactive),-0.261 and -0.35,-0.0095 and -0.065
COC(=O)[C@@]1(Cc2ccccc2)[C@H]2c3cc(C(=O)N(C)C)n(Cc4ccc(C)c(F)c4F)c3C[C@H]2CN1C(=O)c1ccccc1,-2.95 and -1.72,-0.265 (inactive) and 0.53 (inactive),-9.12 (active) and -3.68 (inactive),-3.37 (inactive) and -0.0662 (inactive),3.02 (inactive) and 2.16 (inactive),0.526 (inactive) and 0.401 (inactive),-0.347 (inactive) and -1.25 (inactive),-0.834 (inactive) and -0.836 (inactive),-6.06 and -3.79,0.188 and 0.122
C=CCN(C(=O)C(c1cccs1)N(C(=O)/C=C\C(=O)O)C(C)(C)CO)C(C)(C)C (stereo not given),-0.432 and -0.115,-1.64 (inactive) and -0.838 (inactive),0.626 (inactive) and 0.391 (inactive),-0.98 (inactive) and -0.499 (inactive),0.454 (inactive) and -0.0837 (inactive),-1.86 (inactive) and -1.72 (inactive),1.97 (inactive) and 0.291 (inactive),2.07 (inactive) and 0.946 (inactive),0.356 and 0.366,-0.0669 and 0.0153
CCOC(=O)C[C@H]1[C@H](OC(=O)c2ccccc2-c2ccccc2)[C@@H](NC(=O)c2ccccc2)c2cc(OCCCO)ccc2N1C(=O)c1ccc2ccccc2n1,0.578 and -0.48,-0.602 (inactive) and 1.01 (inactive),0.602 (inactive) and -0.924 (inactive),0.139 (inactive) and -0.264 (inactive),-0.152 (inactive) and 0.432 (inactive),-0.26 (inactive) and -0.698 (inactive),1.39 (inactive) and -0.851 (inactive),0.845 (inactive) and -0.687 (inactive),-0.236 and -0.847,-0.227 and 0.0451
CC(=O)OC[C@H]1O[C@H](C#CC(C)(C)C)C=C[C@@H]1OC(C)=O,-0.374,-0.854 (inactive),-0.756 (inactive),-0.187 (inactive),-0.151 (inactive),-0.066 (inactive),0.545 (inactive),0.221 (inactive),-0.26,0.0237
C=CC[C@H](O)c1ccc(OCCO)cc1,0.116 and -0.551,-1.47 (inactive) and -1.79 (inactive),-0.567 (inactive) and -0.911 (inactive),-0.364 (inactive) and -0.704 (inactive),0.225 (inactive) and -0.0818 (inactive),-0.0329 (inactive) and -0.774 (inactive),0.375 (inactive) and -0.241 (inactive),0.333 (inactive) and -0.405 (inactive),-0.535 and 0.0681,0.0697 and -0.152
CC(CO)N1C(=O)[C@@H]2C3C(=O)OCCC=C[C@H]3OC23C=CCN(c2ccc(Cl)cc2)C(=O)[C@@H]13 (stereo not given in full),-0.445 and 0.702,0.604 (inactive) and -0.219 (inactive),-0.0472 (inactive) and -0.544 (inactive),-1.16 (inactive) and -1.13 (inactive),-0.497 (inactive) and -0.167 (inactive),1.43 (inactive) and -0.727 (inactive),0.519 (inactive) and -0.342 (inactive),0.399 (inactive) and -0.538 (inactive),0.23 and -0.131,0.269 and -0.0172
COC(=O)C1=C(C)N(Cc2ccccc2)C2=C3C(=O)N(C)C(=O)[C@@H]3[C@@](O)(C(=O)OC)C(=O)N2[C@@H]1c1ccccc1,0.498 and -1.16,-0.816 (inactive) and -1.23 (inactive),0.92 (inactive) and -0.281 (inactive),-0.105 (inactive) and -0.613 (inactive),-0.27 (inactive) and 0.0039 (inactive),-0.544 (inactive) and -2.42 (inactive),0.448 (inactive) and -0.0247 (inactive),0.275 (inactive) and 0.0957 (inactive),0.922 and -0.377,-0.0622 and -0.0848
C#CCCCON=C1C[C@@H](O)[C@@H](O)[C@@H]2[C@@H]3C(=O)N(C4CCCCC4)C(=O)[C@@H]3CC[C@H]12,-0.477,-0.248 (inactive),-2.78 (inactive),-0.822 (inactive),-0.568 (inactive),-0.126 (inactive),0.331 (inactive),0.771 (inactive),-1.08,-0.0945
C=CCN(C(=O)C1N(c2c(Cl)cccc2CO)C(=O)C2C(C(=O)O)C3C=CC21O3)c1ccc(OC)cc1 (stereo not given),-0.48 and 0.737,-0.566 (inactive) and -0.241 (inactive),-1.03 (inactive) and 0.874 (inactive),-0.394 (inactive) and -0.0226 (inactive),-0.137 (inactive) and -0.428 (inactive),0.344 (inactive) and -1.83 (inactive),-0.237 (inactive) and 1.79 (inactive),-0.293 (inactive) and 1.93 (inactive),-0.509 and 1.06,0.281 and -0.152
COc1ccc(-c2ccc3c(n2)CCCN3CC(O)CN2CCCc3nc(-c4ccc(Br)cc4)ccc32)cc1 (stereo not given),-0.721 and 0.465,-4.64 (inactive) and -1.56 (inactive),-0.791 (inactive) and -0.334 (inactive),0.0106 (inactive) and 0.0126 (inactive),-0.139 (inactive) and -0.245 (inactive),0.665 (inactive) and 0.0647 (inactive),0.336 (inactive) and 0.725 (inactive),0.191 (inactive) and 0.761 (inactive),-0.286 and -0.439,1.04 and 0.94
COC(=O)C1=C(C)N(Cc2ccccc2)[C@]23O[C@](C(=O)OC)(C(=O)N2[C@@H]1c1ccccc1)[C@@H](c1ccccc1)[C@@H]3C(=O)c1ccccc1,1.07 and 0.475,-1.84 (inactive) and -0.926 (inactive),0.876 (inactive) and 0.459 (inactive),0.78 (inactive) and 0.324 (inactive),-0.0933 (inactive),-1.37 (inactive) and -0.224 (inactive),-0.603 (inactive) and 0.788 (inactive),-0.263 (inactive) and 0.547 (inactive),0.56 and 0.48,-0.209 and 0.0264
COC(=O)C1=C(C)N(Cc2ccccc2)[C@]23O[C@](C(=O)OC)(C(=O)N2[C@@H]1c1ccccc1)[C@@H](C(=O)OC)[C@H]3C(=O)OC,0.348 and -0.761,0.583 (inactive) and -0.704 (inactive),0.409 (inactive) and -0.59 (inactive),0.466 (inactive) and -0.412 (inactive),0.177 (inactive) and 0.241 (inactive),1.62 (inactive) and 0.72 (inactive),0.148 (inactive) and 0.72 (inactive),0.165 (inactive) and 0.532 (inactive),0.537 and -0.332,-0.17 and -0.219
COC(=O)C1=C(C)N(Cc2ccccc2)C2=C3C(=O)N(c4ccccc4)C(=O)[C@@H]3[C@@](O)(C(=O)OC)C(=O)N2[C@@H]1c1ccccc1,0.941 and 0.879,-1.31 (inactive) and -2.61 (inactive),0.463 (inactive) and 1.02 (inactive),-0.0764 (inactive) and -0.563 (inactive),-0.847 (inactive),-0.305 (inactive) and -1.62 (inactive),0.284 (inactive) and 1.07 (inactive),-0.23 (inactive) and 1.2 (inactive),0.698 and 0.334,0.122 and 0.0178
CO[C@H]1COC(=O)CC=C[C@@H](C)COC(=O)[C@@H](OCc2ccccc2)C=C[C@@H]1C,0.537,-1.93 (inactive),0.155 (inactive),-0.825 (inactive),-0.72 (inactive),-0.78 (inactive),0.84 (inactive),0.929 (inactive),0.142,-0.245
